Several values for one entry are separate records, joined by “and”; a condition that tells them apart may be missing. Equal values may be shown once. The whole screen tested about 220,000 compounds, of which about 910 (0.41%) were called active.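 The calls were made as follows: active = primary inhibition above the hit cutoff, then over 50% inhibition at one or more dose response concentrations (cut at about 23% in these data, passing the limit was not always enough); inconclusive = conflicting primary data, or primary hits not chosen for dose response; inactive = low primary inhibition, or under 50% at every dose.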 Shown is part of a subset that was picked to be rich in actives. Results with a measured potency or affinity are listed apart. Some structures have more than one record in an assay (separate samples or runs), and their calls can disagree.

The target of this test is Aminopeptidase N (Plasmodium falciparum (isolate 3D7)) (UniProt O96935). The experiment in a line: malaria alanyl aminopeptidase activity blockers – biochemical, fluorogenic H-Leu-NHMec substrate, 1536-well (AID 1445).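 Also: plate controls were DMSO full reaction for no effect and no enzyme background for full effect.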 The following applies: recombinant M1AAP, H-Leu-NHMec fluorogenic kinetic assay; at 30 µM, stronger effect = higher value unless noted.
Aminopeptidase N (Plasmodium falciparum (isolate 3D7)), sequence (O96935 whole entry, looked up): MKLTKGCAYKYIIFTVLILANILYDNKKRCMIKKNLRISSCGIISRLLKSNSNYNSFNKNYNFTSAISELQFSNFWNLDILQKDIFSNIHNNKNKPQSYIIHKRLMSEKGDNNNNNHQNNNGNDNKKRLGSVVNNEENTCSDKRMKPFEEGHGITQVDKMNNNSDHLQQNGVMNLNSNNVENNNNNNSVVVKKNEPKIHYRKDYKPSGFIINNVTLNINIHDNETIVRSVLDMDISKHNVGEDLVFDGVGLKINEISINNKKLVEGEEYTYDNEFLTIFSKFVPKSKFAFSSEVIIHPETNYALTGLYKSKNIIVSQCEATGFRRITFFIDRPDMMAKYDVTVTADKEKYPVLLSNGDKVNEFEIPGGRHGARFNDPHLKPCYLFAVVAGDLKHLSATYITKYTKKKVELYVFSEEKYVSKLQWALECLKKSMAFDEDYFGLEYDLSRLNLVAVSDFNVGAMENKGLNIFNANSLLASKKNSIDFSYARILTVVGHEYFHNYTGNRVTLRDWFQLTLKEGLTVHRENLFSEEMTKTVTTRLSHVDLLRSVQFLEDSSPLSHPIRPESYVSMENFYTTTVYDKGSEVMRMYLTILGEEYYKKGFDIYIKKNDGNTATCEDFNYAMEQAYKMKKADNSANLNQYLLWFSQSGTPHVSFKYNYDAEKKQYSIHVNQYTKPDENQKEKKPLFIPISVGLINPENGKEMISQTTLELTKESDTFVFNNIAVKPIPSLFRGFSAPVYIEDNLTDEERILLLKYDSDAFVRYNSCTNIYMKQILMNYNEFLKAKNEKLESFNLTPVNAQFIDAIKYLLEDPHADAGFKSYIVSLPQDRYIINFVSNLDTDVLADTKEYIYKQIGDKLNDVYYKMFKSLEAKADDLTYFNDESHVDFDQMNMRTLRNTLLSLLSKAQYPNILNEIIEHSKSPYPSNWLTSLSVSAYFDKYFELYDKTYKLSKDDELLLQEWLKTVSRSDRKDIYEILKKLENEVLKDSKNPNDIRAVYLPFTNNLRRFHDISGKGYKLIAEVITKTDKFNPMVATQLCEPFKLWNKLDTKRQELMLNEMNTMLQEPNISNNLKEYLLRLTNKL
As a reminder, the inhibition is the relative decrease from the control value, in per cent. For `CCOc1cc(CNc2ccc(O)cc2)cc(Br)c1OCc1ccccc1F`, the inhibition was 25.5% (active).

With `Cc1cc(=O)n(-c2ccc(Cl)cc2)c(=O)[nH]1`, the inhibition was -2% (inactive). Regarding `O=C(N/N=C/c1ccccc1C(=O)O)c1ccccc1Br`, the inhibition was -4.66% (inactive).

On to `Cc1cc(-c2nnc(SCC(=O)Nc3nc(-c4ccccc4)cs3)o2)no1`, for which the inhibition is 17.1% (inactive). As for `CCN(C1=NS(=O)(=O)c2ccccc21)N(CC)S(=O)(=O)c1ccc(C)cc1`, the figure is -4.7% (inactive).

On to `COc1cccc(/C=C(/C#N)c2ccc(Cl)cc2)c1OCc1cccc(C(=O)O)c1`, for which the inhibition was 13.3% (inactive). Then `Cc1nc(CC(=O)Nc2nc(C(C)(C)C)cs2)cs1`, with 13.3% (inactive); and `O=c1c2cc(Cl)ccc2nc(-c2ccccc2)n1O`, with 3.06% (inactive); and `COc1cc(OC)cc(-c2nnc(SCC(=O)N(Cc3ccccc3)C(C)(C)C)o2)c1`, with 1.01% (inactive). As for `COc1ccc2cc3cc(C(=O)NCCCN4CCOCC4)oc3nc2c1`, the inhibition is 18.2% (inactive). As for `Cc1nc2ccccc2c2oc(C(=O)N3CCN(C4CCCCC4)CC3)cc12`, the figure is 0.64% (inactive). `N#C/C(=C\c1ccccc1OCc1ccc(C(=O)O)cc1)c1ccccc1`: the inhibition is -6.55% (inactive).

With `COc1ccccc1NS(=O)(=O)c1ccc(O)c(C(=O)OCC(=O)Nc2ccccc2F)c1`, the inhibition is -2.66% (inactive). Then `O=C1c2ccccc2C(=O)N1Cc1nc2ccccc2o1`, with 13% (inactive); and `CCc1ccc(NC(=O)CSCCO)cc1`, with -0.74% (inactive); and `COc1ccc(C(=O)Nc2cc(C(=O)NCCc3ccccc3)ccc2Cl)cc1`, with 13.3% (inactive). As for `O=C(O)C(Cc1ccccc1)N1C(=O)/C(=C/c2ccccc2)SC1=S` (stereo unspecified), the inhibition was 18.4% (inactive).

`COc1ccc(Br)cc1/C=N/NC(=O)C(c1ccncc1)N1CCOCC1` (stereo unspecified): the inhibition is -2.26% (inactive). With `O=C(CCNS(=O)(=O)c1cccc2nsnc12)NCc1ccco1`, the inhibition was 3.34% (inactive). As for `Cc1ccnc(NS(=O)(=O)c2cnc(Cl)c(Br)c2)c1`, the figure is 4.88% (inactive); as for `Cc1c2cc(O)c(=O)cc-2oc2cc(O)c(O)cc12`, 24.7% (active) and 6.57% (inactive).

On to `COC(=O)c1cc(C(=O)NCCN2C(=O)S/C(=C\c3cccs3)C2=O)cc([N+](=O)[O-])c1`, for which the inhibition is 9.47% (inactive). Then `C#CCOCCOCCOCCNc1nc(N2CCOCC2)nc(N2CCN(C(=O)[C@H]([C@@H](C)CC)n3cc(CCCCN)nn3)CC2)n1`, with 0.08% (inactive); and `CC1(C)CC(=O)c2cc(OCC(=O)NCCN3CCCc4ccccc43)ccc2O1`, with 6.69% (inactive). In the case of `COc1ccc(NC(=O)Nc2ccc(OCC(=O)N3CCOCC3)cc2)cc1OC`, the inhibition was 0.44% (inactive). Then `CC(=O)Cc1nsc(NC(=O)c2ccc(COc3ccccc3)o2)n1`, with 26.3% (active).

In the case of `Cc1ccc(C(=O)CC2(O)C(=O)Nc3ccccc32)s1` (stereo unspecified), the inhibition is -3.92% (inactive). As for `CCCCNC(=O)Cn1c(=O)oc2cc(S(=O)(=O)N3CC(C)CC(C)C3)ccc21` (stereo unspecified), the figure is 2.08% (inactive); as for `COC(=O)C1=NN(C(=O)c2ccc(Br)cc2)C(O)(C(C)(C)C)C1` (stereo unspecified), 53.2% (inactive); as for `Cc1ccc(N(CC(=O)O)S(C)(=O)=O)cc1Cl`, -5.06% (inactive). Then `O=C(O)c1cccc(S(=O)(=O)Nc2ccc(O)c(Sc3nc4ccccc4s3)c2)c1`, with 22.2% (inactive); and `CN(CC(=O)N1CCCCCC1)S(=O)(=O)c1ccc(Br)s1`, with 8.78% (inactive).

Consider `NS(=O)(=O)c1ccc(CCNC(=O)COC(=O)CCc2ccccc2)cc1`, for which the inhibition is -2% (inactive).

For the compound `CC(=O)c1sc(NC(=O)CCCOc2ccc(Cl)cc2)nc1C`, the inhibition was -3.27% (inactive). Then `CC(=O)C(C)Oc1ccc2c3c(c(=O)oc2c1)CCCC3` (stereo unspecified), with 1.79% (inactive); and `O=C1CCCc2c1nc(-c1ccc(F)cc1)n2O`, with 0.92% (inactive); and `CCc1cc(=O)oc2c(C)c(O)c(CN(C)C)cc12`, with 9.74% (inactive). As for `CCOc1ccc(S(=O)(=O)Nc2cc(OC)ccc2OC)cc1`, the figure is 4.04% (inactive); as for `CCN1CCN(Cc2cc(=O)oc3ccc(Cl)cc23)CC1`, 1.72% (inactive). Regarding `CCS(=O)(=O)N1CCC(C(=O)NCc2cccs2)CC1`, the inhibition is 10.2% (inactive). Then `COc1ccc(C2CC(c3ccc4ccccc4c3)=NN2C(=O)COC(=O)C2CCC(=O)N2)cc1` (stereo unspecified), with 2.25% (inactive). Then `O=C(NCc1ccccc1Cl)C1CCCN(S(=O)(=O)c2cnc[nH]2)C1` (stereo unspecified), with 4.7% (inactive); and `Cc1cc(/C=C2/C(=N)N3C(=NC2=O)SN=C3S(C)(=O)=O)c(C)n1-c1ccccc1F`, with 8.82% (inactive). As for `CCOc1cc(/C=C2\SC(=Nc3ccccc3)N(c3ccccc3)C2=O)ccc1OCC(=O)O`, the figure is 8.93% (inactive); as for `COc1ccc(N(CC(=O)Nc2ccccc2C(=O)NCc2ccco2)S(C)(=O)=O)cc1`, 3.79% (inactive). Regarding `Cn1c(C(O)C(O)c2ccccc2)nc2ccccc21` (stereo unspecified), the inhibition is -1.04% (inactive).

In the case of `Cc1ccc(S(=O)(=O)N2CCCCC2)cc1NC(=O)CSc1nnc(N)s1`, the inhibition was 11.9% (inactive). Regarding `Cc1nn2c(N3CCCC3)c3c(nc2c1-c1ccccc1)CCC3`, the inhibition was 7% (inactive). On to `Nn1c(SCC(=O)NC2CCCCC2)nnc1-c1ccccc1`, for which the inhibition was 3.83% (inactive). Then `COc1ccc2cc3cc(C(=O)NCCN4CCN(c5ccccc5F)CC4)oc3nc2c1`, with -0.03% (inactive); and `CS(=O)(=O)N1CCC(C(=O)Nc2ccc(F)cc2F)CC1`, with -3.46% (inactive).

On to `Cc1noc(NS(=O)(=O)c2ccc(NC(=O)CCN3C(=O)c4ccccc4C3=O)cc2)c1C`, for which the inhibition is 12.8% (inactive). For the compound `Cc1nn(-c2ccccc2)c(Cl)c1/C=N/Nc1nnc(C)c(=O)[nH]1`, the inhibition was -2.22% (inactive).

In the case of `Nc1nnc(CSc2ccc(Cl)cc2)s1`, the inhibition is -0.69% (inactive). Then `CC(=O)Nc1ccc2nc(SCC(=O)N3CCOCC3)sc2c1`, with 2.3% (inactive). As for `O=C(N[C@@H](Cc1ccc(O)cc1)C(=O)O)C(c1ccccc1)c1ccccc1`, the figure is 1.32% (inactive). Then `CCCN(Cc1ccccc1)C(=S)Nc1ccc(C(C)=O)cc1`, with 0.74% (inactive); and `CCOc1ccc(CCNC(=O)Cc2nn[nH]n2)cc1OCC`, with -2.11% (inactive); and `COc1ccc(OC)c(C(C)NC(=O)c2ccc(Br)cc2)c1` (stereo unspecified), with 6.29% (inactive). For `CCOC(=O)CNC(=O)Cc1ccc(OC)cc1`, the inhibition was -3.67% (inactive). Then `C=CCN(C(=O)Cn1c(C(=O)OC)cc2oc(C)cc21)c1ccccc1`, with 0.64% (inactive).
